Source: PubChem BioAssay (NCI)
This is part of a sample that, as a whole, favours compounds with a hit. Of some 83,000 tested, about 20% had one in any assay.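 Step 1: grow cells in 96-well plates. Step 2: add test compound at a single concentration. Step 3: incubate 48 h. Step 4: record percent growth.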 Values without a mark were called inactive. Calls of active or inactive are those of the source.

System: OVCAR-4 ovarian
Assay: NCI-60 one-dose screen, 48 h (100 = growth as untreated, 0 = no growth, -100 = all killed)
Conditions: 10 µM unless noted
Method: Growth inhibition of the OVCAR-4 human tumor cell line is measured as a screen for anti-cancer activity. Cells are grown in 96 well plates and exposed to the test compound for 48 hours. Compounds are tested at a single concentration, which is 10^-5 M for most compounds. The reported endpoint is percent growth (GI% or GIPRCNT), where numbers from 0 - 100% represent growth inhibition, and numbers from -100% - 0 represent cell death. For example, a value of 40 represents 60% growth inhibition. A value of 0 means no net growth occurred over the course of the experiment. A value of -40 indicates 40% of cells at the beginning of the experiment died by the end of the experiment. A value of -100 means all cells are dead at the end of the experiment.
NCI-60 Human Tumor Cell Lines Screen was performed using the standard one-dose NCI protocol, which is described in more detail at https://dtp.cancer.gov/discovery_development/nci-60/default.htm.
Compounds with GIPRCNT values below 10 were considered active. Activity score was based on GIPRCNT using the following formula: […]
Score is 0 for GIPRCNT values of 100 or above, 50 for GIPRCNT values of 0, and 100 for GIPRCNT values of -100.

**Q.** Which growth does the source give for `COc1cc(/C=C/C(=O)c2ccc(-n3cc(CN4CCN(c5cc6c(cc5F)c(=O)c(C(=O)O)cn6C5CC5)CC4)nn3)cc2)cc(OC)c1OC` here?
**A.** 96.7%

**Q.** How did the growth turn out when `O=C(c1ccc(F)cc1)C1CCN(CCn2c(=O)[nH]c3ccccc3c2=O)CC1` was run?
**A.** 109%

**Q.** How did the growth turn out when `Cc1nc2c(c(-c3ccccc3)n1)Cc1c(ccc3ccccc13)O2` was run?
**A.** 99.4%

**Q.** For `FC(F)(F)c1cc(N2CCCCC2)nc(NCCCNc2ccnc3cc(Cl)ccc23)n1`, which growth is on record?
**A.** 43.4%

**Q.** `CCN(CC)CCN1C(=O)c2c(c(C)c3c(oc4cc(OC)ccc43)c2C)C1=O` was tested. Which growth did it give?
**A.** 73.8%

**Q.** How did the growth turn out when `COc1ccc(Cn2cc(C(=O)N=Nc3c(O)[nH]c4ccc(Br)cc34)nn2)cc1` was run?
**A.** 105%

**Q.** For `CCOc1ccccc1NC(=O)CCC(=O)OC`, which growth is on record?
**A.** 95.4%

**Q.** How did the growth turn out when `COC(=O)c1nc(-c2ccccc2)oc1S(=O)(=O)N1CCN(c2ccc(OC)cc2)CC1` was run?
**A.** 88.7%

**Q.** How did the growth turn out when `O=C(NCCN1CCOCC1)c1cncnc1Nc1ccc2c(ccn2Cc2ccccn2)c1` was run?
**A.** 106%

**Q.** How did the growth turn out when `COc1ccc(C2=NN3C(C2)c2cc(Br)ccc2OC3c2ccncc2)cc1` (stereo not given) was run?
**A.** 78.9%

**Q.** With `O=C(Nc1ncc(Cc2cc(C(F)(F)F)ccc2Cl)s1)C(=S)N1CCOCC1` as the compound, how does the growth read?
**A.** 84.5%

**Q.** With `COc1ccc(CNc2ccc3nc(CCC4CCCCC4)[nH]c3c2)cc1` as the compound, how does the growth read?
**A.** 40.1%

**Q.** How did the growth turn out when `CN1CCN(Cc2ccc(NC(=O)c3cncc(C#Cc4cnc(N)c5ncccc45)c3)cc2Cl)CC1` was run?
**A.** 104%

**Q.** How did the growth turn out when `Cc1cccc(C)c1NC(=O)Nc1ccccc1` was run?
**A.** 76.6%

**Q.** For `CC(C)c1nc(N(C)S(C)(=O)=O)nc(-c2ccc(F)cc2)c1/C=C/C(=O)C[C@@H](O)CC(=O)O`, which growth is on record?
**A.** 113%

**Q.** How did the growth turn out when `O=C(Nc1ccccc1)Nc1ccccc1CNc1nc(Nc2ccc(OCCN3CCCC3)cc2)ncc1Cl` was run?
**A.** 19.5%

**Q.** Which growth does the source give for `C#Cc1cccc(Nc2nc(Cl)nc3cc(NC(=O)CCl)ccc23)c1` here?
**A.** -66.4% (active)

**Q.** `C=CCn1c(SCC(=O)Nc2ccc(C(=O)/C=C/c3ccc(Cl)cc3)cc2)nnc1-c1ccccc1` was tested. Which growth did it give?
**A.** 85.2%

**Q.** How did the growth turn out when `Cn1nc(-c2ccc(Cl)cc2)nc2c(=O)n(C)c(=O)nc1-2` was run?
**A.** -99.7% (active)

**Q.** For `O=C1/C(=C/c2ccc(-c3ccc(Cl)cc3)o2)SC(=S)N1CCc1ccc(O)cc1`, which growth is on record?
**A.** 25.6%

**Q.** For `O=C(Nc1cccc(Cl)c1)Oc1c(Cl)c(Cl)c(Cl)c(Cl)c1Cl`, which growth is on record?
**A.** 89%

**Q.** `COc1ccc(NC(=O)c2ccc(Cl)cc2Cl)cc1` was tested. Which growth did it give?
**A.** 78.7%

**Q.** `CC/C(=C(/c1ccc(Cl)cc1)c1ccc(OCCCN(C)C)cc1)c1ccc(OC)cc1` was tested. Which growth did it give?
**A.** 86.6%

**Q.** `CCCCCCCCCCCCCCCCCCOc1ccccc1CC(=O)OCC[N+]1(C)CCCCC1` was tested. Which growth did it give?
**A.** 32%

**Q.** Which growth does the source give for `COc1ccc(S(=O)(=O)N(C)c2oc(-c3ccc(Cl)cc3)nc2C#N)cc1` here?
**A.** 76.4%

**Q.** How did the growth turn out when `O=C1C=CC2(O)OC(c3ccccc3)CC(=O)C2=C1O` (stereo not given) was run?
**A.** 79.5%

**Q.** Which growth does the source give for `COc1ccc(-c2ccc(-c3ccc(C(=N)N)nc3)s2)cc1` here?
**A.** -79.7% (active)

**Q.** For `C/C(=C(\c1ccc(OCCCN(C)C)cc1)c1ccc(OC(=O)Cc2ccccc2)cc1)c1ccc(Cl)cc1`, which growth is on record?
**A.** 69.8%

**Q.** With `CN1/C(=C/C=C/c2n(Cc3ccc4ccccc4c3)c(Cl)c(Cl)[n+]2Cc2ccc3ccccc3c2)Oc2ccccc21` as the compound, how does the growth read?
**A.** -70.7% (active)

**Q.** Which growth does the source give for `CC1=C(C(=O)c2ccccc2)C(c2ccc3c(c2)OCO3)NC(=S)N1` (stereo not given) here?
**A.** 82.3%

**Q.** `COC(=O)c1c(C)nc(C)c2c1C(=O)C(Br)=C(NCCN1CCOCC1)C2=O` was tested. Which growth did it give?
**A.** 73.8%

**Q.** `C#CCOc1cc(/C=N/Nc2nc(-c3ccc(OC)cc3)cs2)ccc1O` was tested. Which growth did it give?
**A.** 71.7%

**Q.** How did the growth turn out when `CC(C)n1cc(C2=C(c3cccc4ccccc34)C(=O)NC2=O)c2cc(Br)ccc21` was run?
**A.** 64.9%

**Q.** Which growth does the source give for `Cc1ccc(Nc2cc(N)nc(N)n2)cc1` here?
**A.** 96.9%

**Q.** With `Fc1ccc(/C=C/c2cc(/C=C/c3ccc(F)cc3)n(-c3cc(F)cc(F)c3)n2)cc1` as the compound, how does the growth read?
**A.** 107%

**Q.** Which growth does the source give for `O=C(Nc1ncc(Cc2ccccc2)s1)c1ccc2c(c1)OCCO2` here?
**A.** 46.3%

**Q.** `COc1cc(/C=N/NC(=O)c2ccc3nc(-c4ccc(Cl)cc4)[nH]c3c2)cc(OC)c1OC` was tested. Which growth did it give?
**A.** 102%

**Q.** `Cn1ncc(CC(=O)O)c1-n1nnc2cc(Cl)ccc2c1=O` was tested. Which growth did it give?
**A.** 94.6%

**Q.** Which growth does the source give for `CN1CCN(Cn2nc(-c3cc(Cl)cc(Cl)c3Cl)oc2=S)CC1` here?
**A.** 92.8%

**Q.** Which growth does the source give for `CCN(CC)CCCNC(=O)c1c2c(n3ccccc13)C(=O)c1ncccc1C2=O` here?
**A.** -83.4% (active)
